From PubChem BioAssay AID1159580 (chemical genetic matrix, 2015)
Among all 5,500 compounds or so, about 2,000 (36%) were called active. Not shown: some 18% with an inconclusive outcome. The list shows a part of the results. Values without a mark were called inactive. Rule as the data show it: active = normalized growth mostly below about 0.91 (no sharp cut-off); inconclusive = no clear call, values can overlap the other calls; inactive = mostly above about 0.92.

Assay: chemical genetic growth profiling, strain panel (AID 1159580);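 also: tested at 20 µM; growth read once vehicle control cultures reached saturation at 30 °C; 1 = growth at the plate median or of vehicle wells; lower values mean less growth of the strain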
Settings: growth OD

Structure (SMILES): COc1ccc2c(c1)OC[C@@H](Cc1ccc(OC)c(OC)c1)[C@@H]2O
- normalized growth (S. cerevisiae deletion strains, locus YJR075W, strain HOC1, hits give low values): 0.951
- normalized growth (S. cerevisiae deletion strains, locus YKL009W, strain mrt4, hits give low values): 0.985
- normalized growth (S. cerevisiae deletion strains, locus YKL068W, hits give low values): 0.988
- normalized growth (S. cerevisiae deletion strains, locus YKL085W, strain MDH1 (second series), hits give low values): 0.956
- normalized growth (S. cerevisiae deletion strains, locus YKL085W, strain MDH1, hits give low values): 0.956
- normalized growth (S. cerevisiae deletion strains, locus YKL160W, strain elf1, hits give low values): 1
- normalized growth (S. cerevisiae deletion strains, locus YKL190W, strain CNB1, hits give low values): 1
- normalized growth (S. cerevisiae deletion strains, locus YKR001C, strain vps1, hits give low values): 0.892 (active)
- normalized growth (S. cerevisiae deletion strains, locus YKR026C, strain gcn3, hits give low values): 0.992
- normalized growth (S. cerevisiae deletion strains, locus YKR091W, strain srl3, hits give low values): 0.988
- normalized growth (S. cerevisiae deletion strains, locus YLL001W, strain dnm1, hits give low values): 0.99
- normalized growth (S. cerevisiae deletion strains, locus YLL026W, hits give low values): 0.995
- normalized growth (S. cerevisiae deletion strains, locus YLL041C, strain sdh2, hits give low values): 0.989
- normalized growth (S. cerevisiae deletion strains, locus YLR027C, strain aat2, hits give low values): 0.989
- normalized growth (S. cerevisiae deletion strains, locus YLR039C, strain RIC1, hits give low values): 0.749
- normalized growth (S. cerevisiae deletion strains, locus YLR058C, strain SHM2, hits give low values): 0.997
- normalized growth (S. cerevisiae deletion strains, locus YLR102C, strain apc9, hits give low values): 0.987
- normalized growth (S. cerevisiae deletion strains, locus YLR113W, strain HOG1, hits give low values): 0.875
- normalized growth (S. cerevisiae deletion strains, locus YLR221C, strain rsa3, hits give low values): 1.01
- normalized growth (S. cerevisiae deletion strains, locus YLR258W, strain gsy2, hits give low values): 0.979
- normalized growth (S. cerevisiae deletion strains, locus YLR262C, strain YPT6 (second series), hits give low values): 0.831 (active)
- normalized growth (S. cerevisiae deletion strains, locus YLR262C, strain YPT6, hits give low values): 0.805
- normalized growth (S. cerevisiae deletion strains, locus YLR268W, strain sec22, hits give low values): 0.999
- normalized growth (S. cerevisiae deletion strains, locus YLR320W, strain mms22, hits give low values): 0.971
- normalized growth (S. cerevisiae deletion strains, locus YLR330W, strain CHS5, hits give low values): 0.993
- normalized growth (S. cerevisiae deletion strains, locus YLR342W, strain FKS1 (second series), hits give low values): 0.958
- normalized growth (S. cerevisiae deletion strains, locus YLR342W, strain FKS1, hits give low values): 0.973
- normalized growth (S. cerevisiae deletion strains, locus YLR357W, strain rsc2, hits give low values): 0.998
- normalized growth (S. cerevisiae deletion strains, locus YLR370C, strain arc18, hits give low values): 1
- normalized growth (S. cerevisiae deletion strains, locus YLR371W, strain rom2, hits give low values): 0.985
- normalized growth (S. cerevisiae deletion strains, locus YLR384C, strain iki3, hits give low values): 0.982
- normalized growth (S. cerevisiae deletion strains, locus YLR418C, strain cdc73, hits give low values): 1.01
- normalized growth (S. cerevisiae deletion strains, locus YML016C, strain PPZ1, hits give low values): 1
- normalized growth (S. cerevisiae deletion strains, locus YML032C, strain rad52, hits give low values): 0.981
- normalized growth (S. cerevisiae deletion strains, locus YML120C, strain ndi1, hits give low values): 0.986
- normalized growth (S. cerevisiae deletion strains, locus YML124C, strain tub3, hits give low values): 0.988
- normalized growth (S. cerevisiae deletion strains, locus YMR058W, strain fet3, hits give low values): 1.01
- normalized growth (S. cerevisiae deletion strains, locus YMR078C, strain ctf18, hits give low values): 0.986
- normalized growth (S. cerevisiae deletion strains, locus YMR125W, strain sto1, hits give low values): 1.01
- normalized growth (S. cerevisiae deletion strains, locus YMR129W, hits give low values): 0.985
- normalized growth (S. cerevisiae deletion strains, locus YMR205C, strain PFK2, hits give low values): 0.955
- normalized growth (S. cerevisiae deletion strains, locus YMR223W, strain ubp8, hits give low values): 0.987
- normalized growth (S. cerevisiae deletion strains, locus YMR231W, strain pep5, hits give low values): 0.987
- normalized growth (S. cerevisiae deletion strains, locus YMR263W, strain SAP30, hits give low values): 1.01
- normalized growth (S. cerevisiae deletion strains, locus YMR307W, strain GAS1, hits give low values): 0.945
- normalized growth (S. cerevisiae deletion strains, locus YNL067W, strain RPL9B, hits give low values): 1.01
- normalized growth (S. cerevisiae deletion strains, locus YNL071W, strain lat1, hits give low values): 0.994
- normalized growth (S. cerevisiae deletion strains, locus YNL128W, strain TEP1, hits give low values): 1.01
- normalized growth (S. cerevisiae deletion strains, locus YNL153C, strain GIM3, hits give low values): 1.01
- normalized growth (S. cerevisiae deletion strains, locus YNL183C, strain NPR1, hits give low values): 0.933
- normalized growth (S. cerevisiae deletion strains, locus YNL209W, strain ssb2, hits give low values): 1.01
- normalized growth (S. cerevisiae deletion strains, locus YNL233W, strain BNI4, hits give low values): 0.978
- normalized growth (S. cerevisiae deletion strains, locus YNL248C, strain rpa49, hits give low values): 1.01
- normalized growth (S. cerevisiae deletion strains, locus YNL250W, strain rad50, hits give low values): 1
- normalized growth (S. cerevisiae deletion strains, locus YNL271C, strain bni1, hits give low values): 0.992
- normalized growth (S. cerevisiae deletion strains, locus YNL298W, strain CLA4, hits give low values): 0.992
- normalized growth (S. cerevisiae deletion strains, locus YNL307C, strain MCK1, hits give low values): 0.953
- normalized growth (S. cerevisiae deletion strains, locus YNL322C, strain KRE1 (second series), hits give low values): 0.967
- normalized growth (S. cerevisiae deletion strains, locus YNL322C, strain KRE1, hits give low values): 0.999
- normalized growth (S. cerevisiae deletion strains, locus YNR049C, strain mso1, hits give low values): 0.99
- normalized growth (S. cerevisiae deletion strains, locus YNR052C, strain pop2, hits give low values): 0.977
- normalized growth (S. cerevisiae deletion strains, locus YOL006C, strain TOP1, hits give low values): 0.993
- normalized growth (S. cerevisiae deletion strains, locus YOL147C, strain pex11, hits give low values): 0.985
- normalized growth (S. cerevisiae deletion strains, locus YOR001W, strain rrp6, hits give low values): 1.01
- normalized growth (S. cerevisiae deletion strains, locus YOR061W, strain CKA2, hits give low values): 1
- normalized growth (S. cerevisiae deletion strains, locus YOR069W, strain VPS5, hits give low values): 0.992
- normalized growth (S. cerevisiae deletion strains, locus YOR070C, strain gyp1, hits give low values): 0.998
- normalized growth (S. cerevisiae deletion strains, locus YOR080W, strain dia2, hits give low values): 0.974
- normalized growth (S. cerevisiae deletion strains, locus YOR083W, strain WHI5, hits give low values): 0.987
- normalized growth (S. cerevisiae deletion strains, locus YOR106W, strain vam3, hits give low values): 1.02
- normalized growth (S. cerevisiae deletion strains, locus YOR136W, strain idh2, hits give low values): 0.991
- normalized growth (S. cerevisiae deletion strains, locus YOR144C, strain elg1, hits give low values): 0.987
- normalized growth (S. cerevisiae deletion strains, locus YOR184W, strain ser1, hits give low values): 0.952
- normalized growth (S. cerevisiae deletion strains, locus YOR231W, strain MKK1, hits give low values): 0.976
- normalized growth (S. cerevisiae deletion strains, locus YOR265W, strain rbl2, hits give low values): 1.01
- normalized growth (S. cerevisiae deletion strains, locus YOR270C, strain vph1, hits give low values): 1.01
- normalized growth (S. cerevisiae deletion strains, locus YOR290C, strain snf2, hits give low values): 1
- normalized growth (S. cerevisiae deletion strains, locus YOR316C, strain cot1, hits give low values): 0.99
- normalized growth (S. cerevisiae deletion strains, locus YPL051W, strain arl3, hits give low values): 0.982
- normalized growth (S. cerevisiae deletion strains, locus YPL055C, strain LGE1, hits give low values): 0.996
- normalized growth (S. cerevisiae deletion strains, locus YPL078C, strain atp4, hits give low values): 1.01
- normalized growth (S. cerevisiae deletion strains, locus YPL106C, strain sse1, hits give low values): 0.99
- normalized growth (S. cerevisiae deletion strains, locus YPL240C, strain hsp82, hits give low values): 0.995
- normalized growth (S. cerevisiae deletion strains, locus YPL241C, strain CIN2, hits give low values): 0.998
- normalized growth (S. cerevisiae deletion strains, locus YPL256C, strain CLN2, hits give low values): 0.983
- normalized growth (S. cerevisiae deletion strains, locus YPR119W, strain clb2, hits give low values): 0.983
- normalized growth (S. cerevisiae deletion strains, locus YPR141C, strain kar3, hits give low values): 0.995
- normalized growth (S. cerevisiae deletion strains, locus YPR163C, strain tif3, hits give low values): 0.995
- normalized growth (S. cerevisiae deletion strains, locus YPR167C, strain met16, hits give low values): 0.985
- normalized growth (S. cerevisiae deletion strains, strain wtn01, hits give low values): 0.982
- normalized growth (S. cerevisiae strains, strain wild type, hits give low values): 1.01
